Assay [1] in a line: NCI Yeast Anticancer Drug Screen. Data for the rad50 strain (AID 155).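 Also: 0% = growth of vehicle-only cultures of the same strain.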 The note with it: S. cerevisiae rad50 strain growth inhibition; at 50.0 µM; stronger effect = higher value. The procedure, abridged: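 Compounds were tested on a yeast strain with an engineered DNA damage repair alteration; the reported value is growth inhibition normalised to vehicle treatment.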
A short description of assay [2]: NCI Yeast Anticancer Drug Screen. Data for the mec2-1 strain (AID 157). The note with it: S. cerevisiae mec2-1 strain, at 50.0 µM, stronger effect = higher value. In short, it runs like this: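 Vehicle-treated cultures served as reference for growth inhibition of compound-exposed mec2-1 yeast.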
Assay [3] is described as follows: NCI Yeast Anticancer Drug Screen. Data for the sgs1 mgt1 strain (AID 161).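 Also: 0% = growth of cultures given vehicle only.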 The note with it: S. cerevisiae sgs1 mgt1 strain, at 50.0 µM, stronger effect = higher value. In short, it runs like this: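 Mutant yeast exposed to compound; growth scored against vehicle-only wells.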
Assay [4] in a line: NCI Yeast Anticancer Drug Screen. Data for the cln2 rad14 strain (AID 165).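 Also: 0% = growth equal to vehicle treated cultures.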 To be noted: S. cerevisiae cln2 rad14 strain, at 50.0 µM, stronger effect = higher value. In short, it runs like this:
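Each compound was tested on cln2 rad14 yeast. Inhibition of growth was calculated against vehicle-exposed controls.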

Assay [5] in a line: NCI Yeast Anticancer Drug Screen. Data for the bub3 strain (AID 167). To be noted: S. cerevisiae bub3 mutant strain, at 50.0 µM, stronger effect = higher value. In short, it runs like this: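 Growth of a checkpoint-deficient yeast mutant is measured after compound exposure. Values represent inhibition relative to vehicle.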
Assay [6] in a line: NCI Yeast Anticancer Drug Screen. Data for the mlh1 rad18 strain (AID 175). The note with it: S. cerevisiae mlh1 rad18 strain growth inhibition; at 50.0 µM; stronger effect = higher value. In short, it runs like this:
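Vehicle-treated cultures served as the reference for growth inhibition in a yeast strain carrying DNA damage repair alterations exposed to each compound.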

Compounds without any hit were thinned out: in the full panel of roughly 79,000, 15% have a hit. A number with no mark means an inactive call. Activity calls are given as the source filed them. Rule as the data show it: active = growth inhibition above about 70%; inactive = the rest.

Consider `COC(CCC#N)c1ccc(Cl)cc1` (stereo unspecified), for which the growth inhibition in assay [1] is -31.9%; in assay [2] it was -20.6%; in assay [3] it was -26.6%; in assay [4], 1.7%; in assay [5], -31.9%; in assay [6] it was -26.6%.

As for `CC(C)(C)C(Br)CC(N)=O` (stereo unspecified), the growth inhibition is 22.1% in assay [1]; 1.55% in assay [2]; 2% in assay [3]; 4.3% in assay [4]; -6.95% in assay [5]; -6.85% in assay [6].

Regarding `Cc1ccc(S(=O)(=O)N2CCN(C=S)CC2)cc1`, the growth inhibition in assay [1] was 22.4%; in assay [2] it was -30.8%; in assay [3] it was 14.2%; in assay [4] it was 3.9%; in assay [5], 23.2%; in assay [6], 26.9%.

For `CCOC(=O)c1c(C(F)(F)F)oc2c1ccc1nc3nonc3nc12`, the growth inhibition was 43.6% in assay [1]; 21.6% in assay [2]; 23.1% in assay [3]; 27.5% in assay [4]; 20.9% in assay [5]; 35% in assay [6].

Regarding `COc1ccc(/C=C/C(=O)c2cc(C(=O)O)c(OC)cc2OC)cc1OC`, the growth inhibition in assay [1] was 4%; in assay [2] it was -6.45%; in assay [3] it was 22.4%; in assay [4] it was 14.2%; in assay [5], 17.9%; in assay [6] it was -20.8%.

For `C=C1C(=O)OC2(CCCCC)CCCCC12` (stereo unspecified), the growth inhibition in assay [1] was 1.95%; in assay [2] it was 4.1%; in assay [3], -11.2%; in assay [4] it was -9.9%; in assay [5], 0.5%; in assay [6], -10.5%.

In the case of `OCCCCCCN=Cc1ccccc1O.OCCCCCCN=Cc1ccccc1O.[Cu]`, the growth inhibition in assay [1] is 47.9%; in assay [2], -1.2%; in assay [3], 72.2% (active); in assay [4], -48.2%; in assay [5], 4.25%; in assay [6], 14.8%.

For the molecule `COc1cccc(N2CCN(CC(O)COc3ccc(N)cc3)CC2)c1` (stereo unspecified), the growth inhibition in assay [1] is 36.1%; in assay [2] it was 25.1%; in assay [3] it was 31.9%; in assay [4], 30.6%; in assay [5], 25.1%; in assay [6], 44%.

As for `CCCCCCCCCCCCCCC(=O)Cl`, the growth inhibition is 9% in assay [1]; 7.25% in assay [2]; 5.8% in assay [3]; 8.2% in assay [4]; -9.95% in assay [5]; 8.85% in assay [6].

In the case of `O=C(c1ccccc1)c1ccccc1C(=O)c1ccccc1`, the growth inhibition is 77% (active) in assay [1]; 25.6% in assay [2]; 54% in assay [3]; -43% in assay [4]; 70.4% (active) in assay [5]; 52% in assay [6].

For the molecule `N#CCCN(CCC#N)c1ccc(/C=C2/C=C(c3ccccc3)OC2=O)cc1`, the growth inhibition in assay [1] is 22.4%; in assay [2], -0.25%; in assay [3], 19.1%; in assay [4], 7.75%; in assay [5], -5.85%; in assay [6], 11.3%.

With `CC1(C)OC12C=CC1C2C2CCC1C21OC1(C)C` (stereo unspecified), the growth inhibition is 8% in assay [1]; 8.7% in assay [2]; -2.85% in assay [3]; 20.1% in assay [4]; -7.3% in assay [5]; -14.6% in assay [6].

As to `CCC(CC)(SC(C)C(N)=O)C(C)=O` (stereo unspecified), the growth inhibition in assay [1] was 0.35%; in assay [2], 7.4%; in assay [3], -16.3%; in assay [4], -11.3%; in assay [5], 5.75%; in assay [6] it was 0.6%.

Consider `CC(SSc1ccc(C(C)(C)C)cc1)c1ccccc1` (stereo unspecified), for which the growth inhibition in assay [1] was 9.25%; in assay [2], -14.2%; in assay [3], -11.1%; in assay [4], -35.4%; in assay [5], 10.2%; in assay [6], -1.4%.

Turning to `CCCCCC(C)(O)CCCCC`, the growth inhibition in assay [1] was 0.15%; in assay [2], 1.75%; in assay [3], 1.7%; in assay [4], 11.7%; in assay [5], 18.3%; in assay [6] it was 12%.

As to `CCN(CC)CCCNc1ccc2nnn3c4ccc(O)cc4c(=O)c1c23`, the growth inhibition is -15.6% in assay [1]; -7.9% in assay [2]; -7.35% in assay [3]; 25.3% in assay [4]; -6.5% in assay [5]; 6.65% in assay [6].

For `COc1ccc(C(=O)c2ccc(Cl)cc2)c(O)c1OC`, the growth inhibition is -5.85% in assay [1]; -6.55% in assay [2]; -1.7% in assay [3]; 3.9% in assay [4]; 19.4% in assay [5]; -9.4% in assay [6].

As to `C(=C\c1csnn1)/c1ccc(/C=C/c2csnn2)cc1`, the growth inhibition in assay [1] was -18%; in assay [2], 15.9%; in assay [3] it was 7.7%; in assay [4], 11.9%; in assay [5], 5.3%; in assay [6] it was -8.2%.

`CCN(CC)CCOCCO`: the growth inhibition in assay [1] is -8.6%; in assay [2], -16%; in assay [3] it was -0.65%; in assay [4], 11.7%; in assay [5] it was 0.95%; in assay [6] it was -2.15%.

Take `CCOC(=O)c1cc2c(OC)cc(OC)cc2oc1=O`: the growth inhibition in assay [1] was 21.8%; in assay [2] it was 2.6%; in assay [3], 25.1%; in assay [4], 32.8%; in assay [5] it was 28.9%; in assay [6], 2.55%.

In the case of `CC(=O)CCc1ccccc1`, the growth inhibition is 5.6% in assay [1]; -7.8% in assay [2]; -0.9% in assay [3]; -23% in assay [4]; -1.75% in assay [5]; 1.9% in assay [6].

Source of the values: PubChem BioAssay (NCI).
